The values below come from PubChem BioAssay (NCI).

The structures appear in SMILES notation. The panel holds about 83,000 compounds, 20% with a hit somewhere; the sample as a whole holds those more often.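 Values shown are percent growth following 48 h exposure of cells in 96-well plates to a single concentration of compound; below 10 was considered active.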 A number with no mark means an inactive call. The source made the active and inactive calls.

Holding throughout (assay): NCI-60 one-dose screen, 48 h (100 = growth as untreated, 0 = no growth, -100 = all killed)
Common to all, as to details: 10 µM unless noted

Assay [1] has as its system NCI-H23 lung.
In assay [2] the test system is NCI-H226 lung.
The subject of assay [3] is NCI-H322M lung.
In assay [4] the test system is HOP-62 NSCLC.
In assay [5] the test system is NCI-H460 lung.
Assay [6] deals with NCI-H522 lung.
Assay [7] relates to A549/ATCC NSCLC.
Assay [8] relates to 786-0 renal.
The subject of assay [9] is COLO 205 colon.
In assay [10] the test system is HOP-92 NSCLC.

For `CC1(c2ccccc2O)NN=C(/N=C/c2cccc([N+](=O)[O-])c2)N1C(Cc1c[nH]c2ccccc12)C(=O)O` (configuration not stated), the growth in assay [1] is 80.3%; in assay [2] it was 82.1%; in [3], 97.6%; in [4], 65.8%; in [5] it was 102%; in assay [6], 70.2%. The growth in assay [7] is 103%; in assay [8], 99.5%; in assay [9], 84%.
Regarding `COC(=O)c1c2c(c(C)[n+]([O-])c1C)C(=O)C=C(NCc1ccc(OC)cc1)C2=O`, the growth is -38.8% (active) in assay [1]; -8.68% (active) in assay [2]; -6.26% (active) in assay [3]; 3.79% (active) in assay [4]; -3.91% (active) in assay [5]; -19.5% (active) in [6]. Also, the growth is -18.4% (active) in [7], 3.11% (active) in assay [8] and -54% (active) in assay [9].
Take `COc1ccc(C(=O)C2C(c3ccc(OC)cc3)CN(C)C23C(=O)Nc2ccccc23)cc1` (configuration not stated): the growth in [1] is 86.1%; in assay [2], 88%; in assay [3], 103%; in [4], 94.3%; in assay [5], 97.7%; in assay [6], 76.4%. Besides, the growth is 87.9% in [7], 96% in assay [8] and 105% in assay [9].
Take `CN([O-])c1nc(N(C)[O-])nc(N2CCOCC2)n1.CN([O-])c1nc(N(C)[OH2+])nc(N2CCOCC2)n1.[Fe+3]`: the growth is 100% [100 µM] in assay [1]; 101% [100 µM] in [2]; 104% [100 µM] in assay [3]; 165% [100 µM] in [4]; 36.1% [100 µM] in [5]; 52.9% [100 µM] in assay [6]. The growth in assay [7] is 72.7% [100 µM]; in [8] it was 114% [100 µM]; in assay [9] it was 144% [100 µM].
As for `CCNc1cc(-c2cccc(OC(F)(F)F)c2)nc2ccc(N3CCCC3)cc12`, the growth in [1] is 7.13% (active); in assay [2] it was 37.3%; in [3], 22.1%; in assay [4], -10.1% (active); in [5] it was 1.03% (active); in assay [10], -6.27% (active). Further, the growth in [6] was -16.8% (active); in [7], 10.3%; in [8], -18.4% (active); in [9] it was -65.9% (active).
With `C=CCn1c(SCC(=O)Nc2ccc(C(=O)/C=C/c3cc4cc(OC)ccc4nc3Cl)cc2)nnc1-c1ccc(Br)cc1`, the growth in [1] was 78%; in assay [2], 89.4%; in assay [3], 81.9%; in assay [4] it was 99.3%; in assay [5] it was 88.4%; in [6], 52.9%. Also, the growth in assay [7] was 70.7%; in assay [8] it was 80.9%; in assay [9] it was 112%.
For `COCCn1cc(-c2nc(-c3cc4cccnc4n3CCOC)cs2)c2cc(OC)ccc21`, the growth in assay [1] is 61.5%; in assay [2], 63.1%; in assay [3], 39.5%; in assay [4] it was 74.7%; in assay [5], 40.2%; in assay [6], 16.7%. Further, the growth was 46% in assay [7], 58.5% in assay [8] and 44.3% in assay [9].
For `CCOC(=O)C(=Cc1cccc(Cl)c1)C(=O)OCC`, the growth is 57.2% in assay [1]; -65.4% (active) in [2]; 84.2% in [3]; 85.2% in assay [4]; 74.4% in [5]; -42.9% (active) in [6]. Also, the growth in assay [7] is 46.9%; in [8], 7.82% (active); in assay [9], -2.83% (active).
As to `Cc1ccc(Sc2oc(-c3ccc(C)cc3)nc2[P+](c2ccccc2)(c2ccccc2)c2ccccc2)cc1`, the growth in assay [1] was -17.2% (active); in [2], 15.7%; in assay [3], 10.3%; in assay [4], 9.94% (active); in assay [5], -39.6% (active); in assay [6], -38.5% (active). Further, the values for the growth in assay [7], in [8] and in assay [9] were 7.74% (active), 3.99% (active) and -41.5% (active), respectively.
With `Cn1c(O)c(C=NCCN=Cc2c(O)n(C)c(=O)n(C)c2=O)c(=O)n(C)c1=O`, the growth was 97% in [1]; 92.3% in assay [2]; 89.3% in assay [3]; 90.7% in assay [4]; 107% in [5]; 105% in assay [6]. In addition, the figures for the growth in assay [7], in [8] and in [9] were 100%, 113% and 101%, respectively.
`CC(=O)OC[C@]12CCC(C)(C)C[C@H]1[C@@]1(O)[C@H](O)C[C@@H]3[C@@]4(C)CCCNC(C)(C)[C@@H]4CC[C@@]3(C)[C@]1(C)CC2`: the growth in [1] is 106%; in assay [2], 102%; in assay [3], 98.1%; in assay [4] it was 107%; in [5], 110%; in [6], 93.6%. The results for the growth in [7], in assay [8] and in [9] were 106%, 101% and 117%, respectively.
For `COc1ccc(OC)c(C(=O)/C=C/c2cc3c(c(OC)c2OC)OCO3)c1`, the growth in assay [1] was 57.8%; in assay [2] it was 92%; in [3], 71.1%; in assay [4], 101%; in [5], 50.1%; in assay [6], 74.3%. In addition, the growth in [7] is 62.7%; in assay [8], 100%; in assay [9] it was 95.8%.
As for `NC(=O)c1c(NC(=O)c2ccccc2)sc2c1CCC(=O)C2`, the growth in assay [1] is 5.93% (active); in assay [2], 16.2%; in assay [3] it was 88.2%; in assay [4] it was 45.1%; in assay [5], 11.6%; in [6], -9.03% (active). The growth in [7] was 30%; in assay [8], 28%; in assay [9], -49.9% (active).
In the case of `O=C1N(Cc2ccccc2Cl)c2ccccc2C12NN=C(c1cccc(Cl)c1)S2` (configuration not stated), the growth is -18.7% (active) in assay [1]; -58.4% (active) in assay [2]; -12.7% (active) in [3]; -22.6% (active) in assay [4]; -50.7% (active) in assay [5]; 16.7% in assay [6]. The growth was -63.7% (active) in [7], -67.7% (active) in assay [8] and 66.8% in assay [9].
